Laboratory results as given in the supplement of paper PMC10849652.
The full data set covers some 7,900 targets. This sample favours those with a hit. About 0.6% of all pairs of compound and target were hits. A number with no mark means an inactive call.

Columns and labels:
Test in all cases: log2 fold change, soluble protein after heating vs DMSO (PISA); higher = thermal stabilisation; K562 cells, 10 uM, 30 min; active = over 0.2 and 3.5 SD of the protein, either way, in both replicates (recomputed)
[1] = compound: CC[C@@H]1C(=O)N(C)c2cnc(Nc3ccc(C(=O)NC4CCN(C)CC4)cc3OC)nc2N1C1CCCC1
In short: (§1)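 Soluble protein was quantified by TMTpro 16plex LC-MS/MS after channel sums were equalised. It was obtained as the supernatant after 21,000xg for 90 min from pooled aliquots of K562 cells (2×10^6 cells/mL, 10 μM compound, 30 min) heated for 3 min across 48°C-58°C and extracted in PBS with 0.5% NP-40 at 4°C. Thermal stability values are relative to control samples and come from duplicates. They are given as log2 fold changes.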

[2] = compound: CC[C@@H]1C(=O)N(C)c2cnc(Nc3ccc(C(=O)N[C@H]4CC[C@H](N5CCN(CC6CC6)CC5)CC4)cc3OC)nc2N1C(C)C [volasertib]
In short: as §1

[3] = compound: CC[C@H](C)N1C=C(C2=C(C=C(C=C21)C3=CN=C(C=C3)N4CCNCC4)C(=O)NCC5=C(C=C(NC5=O)C)C)C
In short: as §1

[4] = compound: CC[C@H](C)[C@@H](C(=O)N[C@@H]([C@@H](C)O)C(=O)N[C@@H](CC(C)C)C(=O)[C@]1(CO1)C)NC(=O)[C@H]([C@@H](C)CC)N(C)C(=O)C [epoxomicin]
In short: as §1

[5] = compound: CCn1c(C(=O)N(C2CC2)C2CC2)cc2c3c(ncn3C)c(Nc3cc(C)n(C)n3)nc21
In short: as §1

[6] = compound: CCn1cc(-c2ccnc3[nH]c(-c4cccc(CN(C)C)c4)cc23)c(-c2ccc(NC(=O)N(C)C)cc2)n1
In short: as §1

[7] = compound: CN(C)CC(=O)Nc1ccc2[nH]c(=O)c3ccccc3c2c1
In short: as §1

[8] = compound: CN(CCOC1=CC=C(C=C1)C[C@H]2C(=O)NC(=O)S2)C3=CC=CC=N3 (racemic) [rosiglitazone]
In short: as §1

[9] = compound: CN1C2=C(C3=C1C(=O)N(N=C3)CC4=CC(=CC=C4)N)SC(=C2)S(=O)C
In short: as §1

[10] = compound: CN1CCC(CNc2ccc3ncc(-c4cccc(OC(F)(F)F)c4)n3n2)CC1
In short: as §1

[11] = compound: CN1CCN(CCOc2cc(OC3CCOCC3)c3c(Nc4c(Cl)ccc5c4OCO5)ncnc3c2)CC1 [saracatinib]
In short: as §1

[12] = compound: CN1CCN(c2nc(C3=C(c4c[nH]c5ccccc45)C(=O)NC3=O)c3ccccc3n2)CC1 [sotrastaurin]
In short: as §1

[13] = compound: CN1CC[C@H](c2c(O)cc(O)c3c(=O)cc(-c4ccccc4Cl)oc23)[C@H](O)C1 [alvocidib]
In short: as §1

[14] = compound: CN1CCc2c(c3ccccc3n2Cc2ccc(C(=O)NO)cc2)C1 [Tubastatin A]
In short: as §1

[15] = compound: CNC(=O)C1=CC=CC=C1NC2=NC(=NC=C2Cl)NC3=C(C=C(C=C3)N4CCOCC4)OC
In short: as §1

[16] = compound: CNC(=O)c1ccc(Nc2ncc(C(F)(F)F)c(NCc3nccnc3N(C)S(C)(=O)=O)n2)cc1 [defactinib]
In short: as §1

[17] = compound: CNCc1ccc(-c2[nH]c3cc(F)cc4c3c2CCNC4=O)cc1 [rucaparib]
In short: as §1

[18] = compound: CNc1nc(-c2ccc3c(N)n[nH]c3c2)cc(N2C[C@@H](C(=O)NC3CCCCC3)CC[C@H]2C)n1
In short: as §1

[19] = compound: COC(=O)N[C@@H](C)CNc1nccc(-c2cn(C(C)C)nc2-c2cc(Cl)cc(NS(C)(=O)=O)c2F)n1 [encorafenib]
In short: as §1

[20] = compound: COC(=O)[C@H](CCSC)NC(=O)C1=C(C=C(C=C1)NC[C@H](CS)N)C2=CC=CC=C2
In short: as §1

UniProt P41240, sequence (P41240 whole entry, looked up): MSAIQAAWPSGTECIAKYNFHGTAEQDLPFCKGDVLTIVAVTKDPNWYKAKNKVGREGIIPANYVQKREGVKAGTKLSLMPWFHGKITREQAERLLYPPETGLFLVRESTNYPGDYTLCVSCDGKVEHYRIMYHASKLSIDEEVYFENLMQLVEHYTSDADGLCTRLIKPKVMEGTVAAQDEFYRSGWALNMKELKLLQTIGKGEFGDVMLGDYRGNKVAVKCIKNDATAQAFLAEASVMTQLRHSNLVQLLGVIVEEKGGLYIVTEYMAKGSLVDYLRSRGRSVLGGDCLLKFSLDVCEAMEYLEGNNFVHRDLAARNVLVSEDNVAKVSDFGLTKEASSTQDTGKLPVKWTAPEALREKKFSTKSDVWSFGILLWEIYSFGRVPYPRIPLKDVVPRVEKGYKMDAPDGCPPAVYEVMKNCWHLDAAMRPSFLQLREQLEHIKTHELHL
UniProt A5YKK6, sequence (A5YKK6 whole entry, looked up): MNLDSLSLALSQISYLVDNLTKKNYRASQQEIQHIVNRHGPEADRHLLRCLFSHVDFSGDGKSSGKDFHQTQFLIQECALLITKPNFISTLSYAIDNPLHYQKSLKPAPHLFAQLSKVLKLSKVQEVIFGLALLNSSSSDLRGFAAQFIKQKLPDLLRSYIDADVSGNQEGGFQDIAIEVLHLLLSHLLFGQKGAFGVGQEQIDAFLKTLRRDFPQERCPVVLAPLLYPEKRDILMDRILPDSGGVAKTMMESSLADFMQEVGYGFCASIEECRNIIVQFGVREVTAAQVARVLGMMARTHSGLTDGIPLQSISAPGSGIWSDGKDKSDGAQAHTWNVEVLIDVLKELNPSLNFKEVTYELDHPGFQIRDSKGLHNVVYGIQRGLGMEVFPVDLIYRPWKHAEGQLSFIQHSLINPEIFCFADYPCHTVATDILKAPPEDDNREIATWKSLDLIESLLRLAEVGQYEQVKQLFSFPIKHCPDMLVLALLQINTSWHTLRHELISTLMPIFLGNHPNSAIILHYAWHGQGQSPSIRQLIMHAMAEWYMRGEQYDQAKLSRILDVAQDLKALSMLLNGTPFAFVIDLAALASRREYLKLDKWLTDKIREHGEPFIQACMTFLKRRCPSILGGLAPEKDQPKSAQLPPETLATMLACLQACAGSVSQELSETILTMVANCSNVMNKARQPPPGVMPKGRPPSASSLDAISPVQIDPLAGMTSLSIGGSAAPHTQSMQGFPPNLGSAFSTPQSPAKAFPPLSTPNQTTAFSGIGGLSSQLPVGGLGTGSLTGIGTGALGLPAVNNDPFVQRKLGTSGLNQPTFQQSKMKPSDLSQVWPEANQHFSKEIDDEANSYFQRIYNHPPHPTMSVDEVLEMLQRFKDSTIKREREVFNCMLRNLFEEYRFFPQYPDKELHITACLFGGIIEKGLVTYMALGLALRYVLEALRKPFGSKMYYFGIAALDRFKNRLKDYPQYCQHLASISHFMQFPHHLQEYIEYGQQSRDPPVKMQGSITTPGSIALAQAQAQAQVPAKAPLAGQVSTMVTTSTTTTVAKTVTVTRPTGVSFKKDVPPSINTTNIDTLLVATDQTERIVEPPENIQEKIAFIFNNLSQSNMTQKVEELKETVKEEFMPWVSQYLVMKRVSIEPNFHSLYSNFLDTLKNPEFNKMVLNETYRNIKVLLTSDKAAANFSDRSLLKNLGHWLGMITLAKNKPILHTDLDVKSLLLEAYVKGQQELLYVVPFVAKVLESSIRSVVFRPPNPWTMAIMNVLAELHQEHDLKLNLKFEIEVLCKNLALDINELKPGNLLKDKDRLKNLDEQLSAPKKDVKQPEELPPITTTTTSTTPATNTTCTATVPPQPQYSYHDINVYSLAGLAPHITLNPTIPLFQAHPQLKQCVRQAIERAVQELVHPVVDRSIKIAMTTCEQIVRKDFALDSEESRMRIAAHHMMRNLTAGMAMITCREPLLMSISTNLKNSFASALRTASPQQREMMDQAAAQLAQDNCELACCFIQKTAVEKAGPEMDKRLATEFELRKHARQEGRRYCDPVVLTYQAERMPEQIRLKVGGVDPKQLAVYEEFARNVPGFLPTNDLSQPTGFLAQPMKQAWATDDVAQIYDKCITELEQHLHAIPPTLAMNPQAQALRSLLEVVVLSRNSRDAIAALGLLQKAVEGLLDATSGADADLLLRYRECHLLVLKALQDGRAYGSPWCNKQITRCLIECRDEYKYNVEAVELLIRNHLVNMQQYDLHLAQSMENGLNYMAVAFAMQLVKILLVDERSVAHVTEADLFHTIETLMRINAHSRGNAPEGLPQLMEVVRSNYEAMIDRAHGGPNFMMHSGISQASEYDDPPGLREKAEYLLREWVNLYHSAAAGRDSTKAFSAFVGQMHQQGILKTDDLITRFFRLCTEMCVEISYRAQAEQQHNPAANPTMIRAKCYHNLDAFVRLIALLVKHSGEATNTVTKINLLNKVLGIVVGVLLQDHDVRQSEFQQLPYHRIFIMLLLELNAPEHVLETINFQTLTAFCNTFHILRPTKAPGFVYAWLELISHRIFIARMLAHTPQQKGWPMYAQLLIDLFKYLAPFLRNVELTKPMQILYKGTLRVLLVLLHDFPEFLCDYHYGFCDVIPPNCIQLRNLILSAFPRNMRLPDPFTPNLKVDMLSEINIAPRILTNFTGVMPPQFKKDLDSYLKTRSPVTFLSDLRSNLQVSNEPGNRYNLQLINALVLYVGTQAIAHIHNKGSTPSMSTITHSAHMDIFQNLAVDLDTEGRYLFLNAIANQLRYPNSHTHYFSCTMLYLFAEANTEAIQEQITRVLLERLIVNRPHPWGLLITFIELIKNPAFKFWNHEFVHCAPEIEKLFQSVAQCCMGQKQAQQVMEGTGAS
UniProt O75909, sequence (O75909 whole entry, looked up): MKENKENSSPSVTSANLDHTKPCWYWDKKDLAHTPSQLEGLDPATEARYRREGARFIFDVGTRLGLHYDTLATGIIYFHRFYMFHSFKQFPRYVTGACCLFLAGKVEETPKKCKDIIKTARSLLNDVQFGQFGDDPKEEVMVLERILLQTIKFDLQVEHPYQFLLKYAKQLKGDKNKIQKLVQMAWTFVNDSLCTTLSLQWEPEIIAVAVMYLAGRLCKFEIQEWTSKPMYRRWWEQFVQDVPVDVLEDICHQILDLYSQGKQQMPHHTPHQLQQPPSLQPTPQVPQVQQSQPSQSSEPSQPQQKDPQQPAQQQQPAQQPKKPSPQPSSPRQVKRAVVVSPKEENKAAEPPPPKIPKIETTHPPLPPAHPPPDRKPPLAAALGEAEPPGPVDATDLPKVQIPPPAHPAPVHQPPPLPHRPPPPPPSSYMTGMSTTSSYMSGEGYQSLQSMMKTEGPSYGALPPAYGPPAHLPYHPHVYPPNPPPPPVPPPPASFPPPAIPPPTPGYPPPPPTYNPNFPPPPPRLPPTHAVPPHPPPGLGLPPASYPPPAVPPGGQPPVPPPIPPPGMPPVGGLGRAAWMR
UniProt P08174, sequence (P08174 whole entry, looked up): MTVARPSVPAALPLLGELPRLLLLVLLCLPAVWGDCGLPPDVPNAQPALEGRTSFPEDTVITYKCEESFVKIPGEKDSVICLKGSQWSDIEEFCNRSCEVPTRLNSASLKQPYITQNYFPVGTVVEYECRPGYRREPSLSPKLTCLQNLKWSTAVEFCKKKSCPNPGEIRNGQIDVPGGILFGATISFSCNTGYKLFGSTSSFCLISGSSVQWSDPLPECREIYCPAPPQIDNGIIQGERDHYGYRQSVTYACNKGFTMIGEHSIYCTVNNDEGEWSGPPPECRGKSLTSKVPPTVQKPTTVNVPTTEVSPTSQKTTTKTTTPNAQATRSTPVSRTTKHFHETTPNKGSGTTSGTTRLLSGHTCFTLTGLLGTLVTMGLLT
UniProt Q9H444, sequence (Q9H444 whole entry, looked up): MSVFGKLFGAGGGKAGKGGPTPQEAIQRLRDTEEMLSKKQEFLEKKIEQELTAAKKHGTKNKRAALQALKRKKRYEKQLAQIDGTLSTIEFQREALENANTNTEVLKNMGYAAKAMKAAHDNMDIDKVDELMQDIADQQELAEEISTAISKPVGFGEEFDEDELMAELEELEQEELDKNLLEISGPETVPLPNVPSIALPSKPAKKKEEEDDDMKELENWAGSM
UniProt Q8N4Q1, sequence (Q8N4Q1 whole entry, looked up): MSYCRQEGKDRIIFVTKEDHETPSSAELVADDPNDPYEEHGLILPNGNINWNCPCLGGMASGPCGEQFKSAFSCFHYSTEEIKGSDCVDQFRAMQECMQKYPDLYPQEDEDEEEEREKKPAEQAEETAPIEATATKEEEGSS
UniProt Q00587, sequence (Q00587 whole entry, looked up): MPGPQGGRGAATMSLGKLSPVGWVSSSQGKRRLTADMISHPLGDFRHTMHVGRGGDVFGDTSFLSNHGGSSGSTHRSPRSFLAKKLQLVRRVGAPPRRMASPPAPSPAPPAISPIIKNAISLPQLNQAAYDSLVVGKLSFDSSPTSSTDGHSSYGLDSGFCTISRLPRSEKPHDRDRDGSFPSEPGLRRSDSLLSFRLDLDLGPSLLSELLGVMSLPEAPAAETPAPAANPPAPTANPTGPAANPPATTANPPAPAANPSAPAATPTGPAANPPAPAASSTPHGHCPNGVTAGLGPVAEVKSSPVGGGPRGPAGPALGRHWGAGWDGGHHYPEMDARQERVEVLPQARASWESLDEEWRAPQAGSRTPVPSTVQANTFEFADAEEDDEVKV

Target	log2 fold change [1]	log2 fold change [2]	log2 fold change [3]	log2 fold change [4]	log2 fold change [5]	log2 fold change [6]	log2 fold change [7]	log2 fold change [8]	log2 fold change [9]	log2 fold change [10]	log2 fold change [11]	log2 fold change [12]	log2 fold change [13]	log2 fold change [14]	log2 fold change [15]	log2 fold change [16]	log2 fold change [17]	log2 fold change [18]	log2 fold change [19]	log2 fold change [20]
CHCHD4 isoform 2 (UniProt Q8N4Q1)	-0.009	-0.125	-0.096	-0.186	-0.034	0.231	-0.023	-0.007	-0.107	0.795 (active)	0.277	0.003	-0.14	0.061	0.199	-0.049	-0.007	0.202	-0.046	-0.034
CNOT1 (UniProt A5YKK6)	-0.051	-0.312 (active)	0.056	-0.028	-0.028	0.028	0.061	0.013	0.011	-0.082	-0.025	-0.087	-0.051	-0.003	0.03	-0.057	0.077	0.024	0.074	-0.031
CDC42EP1 (UniProt Q00587)	-0.005	0.058	0.057	0.032	-0.096	-0.051	-0.016	0.093	0.039	-0.554 (active)	-0.017	0.025	-0.146	0.001	-0.303	-0.144	-0.002	0.016	-0.017	0.007
CD55 isoform 7 (UniProt P08174)	0.172	0.096	-0.031	0.086	0.02	-0.006	-0.042	-0.078	-0.005	0.228 (active)	0.06	-0.01	0.03	0.033	0.012	0.007	0.022	0.028	-0.016	0.039
CHMP4B (UniProt Q9H444)	-0.05	0.062	-0.044	-0.008	0.043	-0.065	-0.053	-0.031	-0.057	-0.033	0.021	-0.061	0.017	-0.024	-0.026	-0.017	0.02	-0.019	-0.055	0.054
CSK (UniProt P41240)	-0.132	-0.306 (active)	0.05	0.014	-0.013	-0.075	0.024	0.032	-0.011	-0.147	-0.01	-0.069	-0.102	0.048	0.097	-0.105	-0.008	0.007	0.013	-0.048
CPT1A (UniProt P50416)	-0.048	-0.047	0.045	-0.003	-0.076	-0.064	0.013	0.025	-0.053	0.333 (active)	0.021	0.075	0.578 (active)	0.142	0.161	-0.087	0.054	0.148	0.069	-0.04
CCNK isoform 4 (UniProt O75909)	0.099	0.045	-0.018	-0.254	0.025	0.129	-0.051	-0.038	0.105	0.032	-0.072	0.135	0.022	0.057	-0.147	0.043	0.066	-0.019	0.029	0.003
